The text below walks through data of PubChem BioAssay.

Records with an inconclusive call do not appear. Calls of active or inactive are those of the source.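 How the source made its calls, unless noted: active means inhibition over a set limit, the all-compound mean plus 3 SD, in both replicate runs; inconclusive means over that limit in just one replicate run; inactive means at or under that limit in both runs.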

By viability is commonly meant a read-out of living cells in per cent, often relative to untreated cells. For orientation: inhibition means the relative decrease from the control value, in per cent.

Test [1] is described as follows: reducers of endogenous Her2 protein level, primary screen, SKBR3 breast tumor cells, AlphaScreen, ATP viability (AID 461;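 active means Her2 level under about 52% in both replicate screens, with viability over 70% of control, limit read from the data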;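 on Her2 level: lower value means less Her2 protein in the cells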;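 on viability: percent of carrier control wells set as 100% viability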). Particulars: 18-24 h, measured here: SKBR3 viability, ATP luminescence, at 10 µM.
Test [2] addresses Receptor tyrosine-protein kinase erbB-2 (Homo sapiens) (UniProt P04626). The description is as above. The settings on record: 18-24 h, at 10 µM, stronger effect = lower value.
A short description of test [3]: SK-BR-3 cell growth inhibitors, pilot screen, 24 h, human (AID 572;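 active means viability at or below 10% of carrier control in both of two separate runs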;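 further: compound exposure lasted between 18 and 24 h rather than exactly 24 h; 100% = carrier-treated control wells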). Particulars: SK-BR-3 viability, CellTiter-Glo luminescence, at 10 µM, stronger effect = lower value. (In general: In ATP-based viability assays light output follows the ATP content of the culture.)
Test [4] is described as follows: HUVEC growth inhibition – cell-based, human, primary screen (AID 575;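 active means viability at or below 30% in both replicate assays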;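 further: 100% = median of untreated cell wells with 0.1% DMSO on each plate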). The settings on record: HUVEC proliferation, CellTiter-Glo luminescence, 72 h; at 10 µM; stronger effect = lower value.
Test [5] is described as follows: growth inhibitors of H69AR lung tumor, primary screen, human, duplicate replicates (AID 580;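 active means viability at or under a set limit in both replicates, limit being median viability minus 3 SD, cut at about 48% in these data, passing the limit was not always enough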;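 further: 100% = mean luminescence of untreated wells and 0% = no signal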). Particulars: H69AR lung tumor cells viability, ATP luminescence, 72 h; at 10 µM; stronger effect = lower value.
The nature of test [6]: reversal of MRP1-mediated doxorubicin resistance, pilot screen, H69AR cells, doxorubicin co-treatment (AID 601;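 active means viability loss from added drug above about 55%, and viability with drug at most 40%, in both replicates, limit read from the data, passing the limit was not always enough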). Particulars: CellTiter-Glo, 72 h, at 10 µM; for differential viability (reversal): stronger effect = higher value.
Test [7] can be described thus: 384-well plate pilot, post-Golgi transport modulator project, inhibition of yeast transport mutant growth (AID 636; in the data active means inhibition above about 31%). Particulars: absorbance 615 nm, about 18 h, stronger effect = higher value.
A short description of test [8]: growth suppression of yeast trafficking mutant, preliminary HTS, modulators of trafficking downstream of Golgi apparatus project, 1536-format plate, OD 615 nm (AID 637; in the data active means inhibition above about 30%). The settings on record: yeast transport mutant growth, absorbance 615 nm, 18 h; stronger effect = higher value.
Test [9] in a line: OD615 S. cerevisiae growth inhibition, permissive medium, pilot counter-assay, permissive growth control for S. cerevisiae lifespan shortening project (AID 705;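 active means growth inhibition above 25% in both replicates, a cutoff set 3 SD above the mean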). Particulars: OD615, 24 h, at 10 µM, stronger effect = higher value.
A short description of test [10]: Restrictive medium S. cerevisiae growth inhibition, OD615, pilot screen of yeast lifespan reduction project, restrictive growth control (AID 706;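 active means growth inhibition above a set limit, 3 SD over mean compound inhibition, in both replicates, cut at about 43% in these data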;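 further: modified DeaD lifespan yeast strain shifted to restrictive glucose medium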). Particulars: OD615, 48 h, at 10 µM, stronger effect = higher value.
A short description of test [11]: viability gain of MRP-1-high H69AR cells under doxorubicin, pilot screen, MRP-1 activator project, CellTiter-Glo, duplicate (AID 807;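 active means viability increase at or above a cutoff of the median across tested compounds plus 3 SD, cut at about 8.5% in these data, passing the limit was not always enough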;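 further: compound pretreatment 18-22 h then 72 h combined with doxorubicin; 0% = doxorubicin alone and 100% = vehicle without doxorubicin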). The settings on record: H69AR viability with doxorubicin, CellTiter-Glo luminescence; at 10 µM; stronger effect = higher value.
The nature of test [12]: growth suppression of beta-catenin knockout HCT116, pilot screen, human colon tumor cells (AID 823;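 active means cell viability at or below a set limit in both duplicate runs, the limit being the all-compound median minus 4 SD, cut at about 23% in these data, passing the limit was not always enough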;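 further: 0% = wells killed by 20 µM Hyamine and 100% = untreated DMSO cell wells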). The settings on record: CellTiter-Glo, 60 h, at 10 µM, stronger effect = lower value.
Test [13] can be described thus: growth suppression of PTEN-deleted HCT116, pilot screen, cell-based, HCT116 clonal line, CellTiter-Glo (AID 824;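 active means viability at or below 27.92% in each of two runs, the all-compound median minus 4 SD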;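 further: 0% = 20 µM Hyamine control and 100% = vehicle cell control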). Particulars: 60 h, at 10 µM, stronger effect = lower value.
Test [14] is described as follows: inhibitors of the yeast RAM network, pilot screen, dse1pr::URA3 reporter, 5-FOA selection (AID 869).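 Further: 0% = DMSO wells with no growth and 100% = 10 µM 1-NA-PP1 with full growth; RAM network block rescues cells from 5-FOA so hits raise OD615 growth.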 The settings on record: S. cerevisiae dse1pr::URA3 5-FOA growth, OD615, 2 d; at 10 µM; stronger effect = higher value; strain carries analog-sensitive mutant Cbk1 kinase.
A short description of test [15]: RAM signaling pathway blockade in yeast – S. cerevisiae, Pdr1DBD-CYC8 efflux-inhibited sensitized strain, primary screen (AID 1298;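 active means RAM network inhibition above 8.4% in each of two replicates, 3 SD over the compound average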;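 further: 0% = DMSO untreated cells without growth and 100% = 10 µM 1-NA-PP1 full growth; higher means more yeast growth rescued from 5-FOA killing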). Particulars: S. cerevisiae cbk1-as DSE1-URA3 strain, 5-FOA growth OD615, 2 d; at 50 µM; stronger effect = higher value.
Setting [16] is: H69AR cells + 2 uM doxorubicin, measured here: viability with 2 uM doxorubicin, stronger effect = lower value.
The mark [17] stands for this setting: H69AR cells, compound alone cytotoxicity.

Receptor tyrosine-protein kinase erbB-2 (Homo sapiens), sequence (P04626 whole entry, looked up): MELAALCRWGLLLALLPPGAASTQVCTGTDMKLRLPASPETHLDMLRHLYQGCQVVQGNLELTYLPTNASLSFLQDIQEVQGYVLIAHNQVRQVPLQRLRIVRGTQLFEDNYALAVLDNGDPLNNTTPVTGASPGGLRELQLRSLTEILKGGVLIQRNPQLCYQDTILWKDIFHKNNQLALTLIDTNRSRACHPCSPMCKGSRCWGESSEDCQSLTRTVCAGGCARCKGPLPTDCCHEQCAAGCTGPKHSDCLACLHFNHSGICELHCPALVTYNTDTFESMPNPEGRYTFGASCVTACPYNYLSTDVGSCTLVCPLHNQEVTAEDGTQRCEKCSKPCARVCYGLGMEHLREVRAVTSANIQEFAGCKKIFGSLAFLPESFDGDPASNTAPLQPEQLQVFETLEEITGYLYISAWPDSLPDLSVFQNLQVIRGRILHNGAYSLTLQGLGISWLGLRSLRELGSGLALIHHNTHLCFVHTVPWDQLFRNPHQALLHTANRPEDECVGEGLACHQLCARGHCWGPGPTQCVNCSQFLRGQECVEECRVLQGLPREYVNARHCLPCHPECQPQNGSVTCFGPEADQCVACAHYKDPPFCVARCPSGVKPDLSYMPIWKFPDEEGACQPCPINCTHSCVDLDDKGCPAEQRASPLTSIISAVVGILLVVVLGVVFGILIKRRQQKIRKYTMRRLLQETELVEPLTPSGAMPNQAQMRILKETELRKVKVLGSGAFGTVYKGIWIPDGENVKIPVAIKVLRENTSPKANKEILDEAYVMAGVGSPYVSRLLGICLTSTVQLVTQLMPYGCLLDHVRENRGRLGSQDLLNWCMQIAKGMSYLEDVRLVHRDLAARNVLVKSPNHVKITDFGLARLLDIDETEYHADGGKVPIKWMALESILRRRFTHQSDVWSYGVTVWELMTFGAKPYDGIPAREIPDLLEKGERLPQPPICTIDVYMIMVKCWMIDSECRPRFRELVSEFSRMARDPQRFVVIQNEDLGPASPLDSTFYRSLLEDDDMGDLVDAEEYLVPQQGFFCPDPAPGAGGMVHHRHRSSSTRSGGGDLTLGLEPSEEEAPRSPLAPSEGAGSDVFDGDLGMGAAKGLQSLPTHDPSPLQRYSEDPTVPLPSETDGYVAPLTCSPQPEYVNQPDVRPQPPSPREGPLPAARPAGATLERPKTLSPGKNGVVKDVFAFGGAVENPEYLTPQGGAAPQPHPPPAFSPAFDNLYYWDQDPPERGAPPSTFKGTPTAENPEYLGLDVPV

Take `O=C(NCCCN1CCOCC1)c1cc(-c2ccc(O)cc2)on1`: the viability in [1] is 100%; in [3] it was 100% (inactive); in test [4], 83.7% (inactive); in test [5], 94.8% (inactive); in test [6] (setting [16]), 89%; in test [6] (setting [17]), 94.8%. In addition, the viability in test [12] was 92.3% (inactive); in test [13], 93.7% (inactive). For the same compound, in [2], the Her2 level is 87.5% (inactive). Besides, the differential viability (reversal) in test [6] (H69AR cells + 2 uM doxorubicin) was 5.84% (inactive). Moreover, the inhibition is -6.4% (inactive) in test [7], -4% (inactive) in test [8] and -0.505% (inactive) in test [14]. The growth inhibition was -9.88% (inactive) in [9] and -16.8% (inactive) in [10]. Further, the viability increase in test [11] was -6.65% (inactive). Also, the RAM network inhibition in [15] is 0.12% (inactive).

As to `CCc1ccccc1N1CC23C=CC(O2)C(C(=O)O)C3C1=O` (stereo not given), the viability in test [1] is 102%; in test [3] it was 102% (inactive); in [4], 101% (inactive); in test [5], 86.7% (inactive); in test [6] (setting [16]) it was 89.3%; in test [6] (setting [17]), 86.7%. In addition, the viability in [12] was 96% (inactive); in test [13] it was 102% (inactive). Further, the Her2 level in test [2] was 93.5% (inactive). Further, in test [6] (H69AR cells + 2 uM doxorubicin), the differential viability (reversal) is -2.65% (inactive). For the same compound, the inhibition in test [7] was -7.2% (inactive); in test [8], 0.83% (inactive); in [14], 0.365% (inactive). Moreover, the growth inhibition in test [9] is 1.68% (inactive); in test [10] it was -5.72% (inactive). Besides, the viability increase in [11] was 1.1% (inactive). The RAM network inhibition in test [15] is 1.2% (inactive).

`CCOC(=O)N1CCN(C(=O)c2ccc(CS(=O)(=O)c3ccc(OC)cc3)o2)CC1`: the viability in test [1] is 88%; in [3], 88% (inactive); in test [4], 104% (inactive); in test [5], 89.2% (inactive); in test [6] (setting [16]), 99.2%; in test [6] (setting [17]) it was 89.2%. Besides, the viability in test [12] was 104% (inactive); in test [13], 97.4% (inactive). The Her2 level in test [2] is 88% (inactive). Besides, the differential viability (reversal) in [6] (H69AR cells + 2 uM doxorubicin) was -9.97% (inactive). The results for the inhibition in test [7], in test [8] and in test [14] were -4.67% (inactive), 0% (inactive) and -0.045% (inactive), respectively. Besides, the figures for the growth inhibition in test [9] and in [10] were -12.3% (inactive) and -27.2% (inactive), respectively. Also, the viability increase in [11] is -1.05% (inactive). Besides, in test [15], the RAM network inhibition was 4.85% (inactive).

As to `Cc1cccc(N2CCN(C(=O)c3cc4ccccc4oc3=O)CC2)c1C`, the viability in test [1] was 90.5%; in test [3], 90.5% (inactive); in test [4] it was 98.6% (inactive); in [5] it was 100% (inactive); in [6] (setting [16]), 92%; in test [6] (setting [17]), 100%. Besides, the viability was 88.5% (inactive) in test [12] and 94.3% (inactive) in test [13]. In [2], the Her2 level was 116% (inactive). Moreover, the differential viability (reversal) in test [6] (H69AR cells + 2 uM doxorubicin) is 8.08% (inactive). Besides, the inhibition in [7] is -6.53% (inactive); in [8] it was -7.67% (inactive); in test [14], 0.78% (inactive). Moreover, the figures for the growth inhibition in test [9] and in test [10] were -4.18% (inactive) and -0.595% (inactive), respectively. Further, the viability increase in test [11] is 1.65% (inactive). The RAM network inhibition in [15] is -1.13% (inactive).

Turning to `COc1ccccc1-n1c(=O)[nH]c2c(C(N)=O)nc(CC(C)C)nc21`, the viability in test [1] is 81%; in test [3] it was 81% (inactive); in test [4], 96.8% (inactive); in [5] it was 80.4% (inactive); in [6] (setting [16]), 93%; in test [6] (setting [17]), 80.4%. Also, the viability in test [12] is 97.9% (inactive); in test [13], 99.5% (inactive). In addition, the Her2 level in test [2] is 109% (inactive). In test [6] (H69AR cells + 2 uM doxorubicin), the differential viability (reversal) was -12.7% (inactive). Moreover, the values for the inhibition in test [7], in test [8] and in [14] were -2.93% (inactive), -2.17% (inactive) and 1.01% (inactive), respectively. The growth inhibition in test [9] is -15.9% (inactive); in test [10] it was -13.4% (inactive). Further, the viability increase in test [11] was -2.94% (inactive). Further, the RAM network inhibition in test [15] is 2.83% (inactive).
